From PubChem BioAssay (EPA / NIEHS)
Active and inactive are the calls of the source. The calls were made as follows: active = hit-call score of the fitted dose curve at least 0.9, where 1 is the maximum; inactive = score below 0.9.

biological target: Transcriptional activator Myb (Homo sapiens) (UniProt P10242); assay: ATG_Myb_CIS: Attagene CIS-FACTORIAL HepG2 Assay for human Myeloblastosis (Myb) Proto-Oncogene Transcription Factor (AID 2282986); details: HepG2 Attagene CIS-FACTORIAL Myb reporter transcription; actives raise or lower the signal
Method in brief: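 Reporter mRNA is quantified by RT-PCR and capillary electrophoresis 24 h after dosing HepG2 cells transfected with cis-regulated reporter units, which track endogenous transcription factor activity. Gain and loss of signal are fitted versus DMSO baseline.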

Chain of Transcriptional activator Myb (Homo sapiens) (P10242 whole entry, looked up): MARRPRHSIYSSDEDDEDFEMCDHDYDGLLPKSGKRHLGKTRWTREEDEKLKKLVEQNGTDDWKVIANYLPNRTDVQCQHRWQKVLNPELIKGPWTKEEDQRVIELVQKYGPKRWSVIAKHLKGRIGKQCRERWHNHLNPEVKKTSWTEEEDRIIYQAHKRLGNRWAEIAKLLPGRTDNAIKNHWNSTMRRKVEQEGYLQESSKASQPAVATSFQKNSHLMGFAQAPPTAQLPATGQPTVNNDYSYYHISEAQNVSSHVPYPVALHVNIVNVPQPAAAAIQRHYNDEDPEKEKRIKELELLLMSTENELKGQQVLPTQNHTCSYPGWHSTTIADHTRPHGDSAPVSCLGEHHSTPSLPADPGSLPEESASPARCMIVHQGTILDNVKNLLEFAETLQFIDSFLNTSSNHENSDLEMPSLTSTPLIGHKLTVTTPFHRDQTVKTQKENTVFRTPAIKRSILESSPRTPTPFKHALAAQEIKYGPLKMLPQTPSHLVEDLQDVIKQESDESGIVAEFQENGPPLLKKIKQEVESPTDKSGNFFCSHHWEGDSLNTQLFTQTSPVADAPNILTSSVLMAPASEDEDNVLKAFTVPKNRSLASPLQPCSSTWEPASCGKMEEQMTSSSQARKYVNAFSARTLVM

SMILES | outcome | AC50
CCCCSCCCC | inactive | –
CCCCC1(COC(=O)CCC(=O)O)C(=O)N(c2ccccc2)N(c2ccccc2)C1=O | inactive | –
Cc1occc(=O)c1OC(=O)C(C)C | inactive | –
CC(C)(C)c1ccc(C(=O)O)cc1 | inactive | –
CC1CC(O)CC(C)(C)C1 (stereo not given) | inactive | –
O=C(O)c1cccnc1C(=O)O | inactive | –
CCC(C)c1cc([N+](=O)[O-])cc([N+](=O)[O-])c1OC(=O)OC(C)C (stereo not given) | – | 156 µM (active)
Cc1cccc(Nc2ccccc2)c1 | – | 170 µM (active)
C=C[Si]1(C)O[Si](C)(C=C)O[Si](C)(C=C)O[Si](C)(C=C)O1 (stereo not given) | inactive | –
O=Cc1ccccc1S(=O)(=O)O | inactive | –
Brc1ccc(Br)c(Br)c1 | inactive | –
CS(=O)(=O)OCCCCOS(C)(=O)=O | inactive | –
OC[C@H]1O[C@@H]2O[C@H]3[C@H](O)[C@@H](O)[C@@H](O[C@H]4[C@H](O)[C@@H](O)[C@@H](O[C@H]5[C@H](O)[C@@H](O)[C@@H](O[C@H]6[C@H](O)[C@@H](O)[C@@H](O[C@H]7[C@H](O)[C@@H](O)[C@@H](O[C@H]8[C@H](O)[C@@H](O)[C@@H](O[C@H]9[C@H](O)[C@@H](O)[C@@H](O[C@H]1[C@H](O)[C@H]2O)O[C@@H]9CO)O[C@@H]8CO)O[C@@H]7CO)O[C@@H]6CO)O[C@@H]5CO)O[C@@H]4CO)O[C@@H]3CO | inactive | –
CC1(C)O[C@@H]2[C@@H](CO[C@@]3(COS(N)(=O)=O)OC(C)(C)O[C@@H]23)O1 | inactive | –
CCC(=O)OCCOc1ccccc1 | inactive | –
C[N+](C)(C)CCCCCC[N+](C)(C)C | inactive | –
COc1ccc(N=Nc2cc(C)c(N=Nc3ccc(S(=O)(=O)O)cc3)cc2OC)cc1 | inactive | –
COC(=O)C=C(C)CCC=C(C)C | inactive | –

SMILES | outcome | AC50
CC(=O)OCCCc1ccccc1 | inactive | –
CCCCOCC | inactive | –
OCC(O)c1ccccc1 (stereo not given) | inactive | –
CCCCC(CC)COC(C)=O (stereo not given) | inactive | –
CC(C)OCCO | inactive | –
COCCOC(=O)c1ccccc1C(=O)OCCOC | inactive | –
Cc1ccc(OC(=O)c2ccccc2O)cc1 | inactive | –
CCCCCCCCCC(=O)OC | inactive | –
Cc1c(Cl)cccc1[N+](=O)[O-] | inactive | –
Nc1ccc2c(O)cc(S(=O)(=O)O)cc2c1 | inactive | –
O=CCc1ccccc1 | inactive | –
CC(C)CCCCCCc1ccc(OCCOCCO)cc1 | inactive | –
C=C(C)C(=O)OCCOCCOCCOCCOC(=O)C(=C)C | inactive | –
[O-]n1ccccc1=S.[O-]n1ccccc1=S.[Zn+2] | inactive | –
O=[N+]([O-])c1cccc(Cl)c1 | inactive | –
CC(=O)Nc1ccc(C(=O)CCl)cc1 | inactive | –
Cc1ccc(-c2ccccc2)cc1 | inactive | –
